This note sets out measurements from PubChem BioAssay (EPA / NIEHS).

Each structure is given as a SMILES string. “And” between values parts separate entries of the source, which are not always exact repeats. Equal values may be shown once. Results filed as inconclusive are left out. Some structures have more than one record in an assay (separate samples or runs), and their calls can disagree. The source made the active and inactive calls. The calls were made as follows, unless noted: active = hit-call score of the fitted dose curve at least 0.9, where 1 is the maximum; inconclusive = response in the unintended direction; inactive = score below 0.9.

Assay [1] concerns Sodium/Iodide Symporter (NIS), SLC5A5 (gene 6528). Kind of assay: CPHEA_Stoker_NIS_Inhibition_RAIU: CPHEA's Radioactive Iodide Uptake (RAIU) Assay for Sodium/Iodide Symporter (NIS) Inhibition, Stoker and Laws Labs (AID 2283841). Put shortly:
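hNIS-HEK293T-EPA cells incubated 2 h at room temperature with compound (0.001–100 uM, 0.5% DMSO) and 329 pM final 125I in HBSS/10 mM HEPES, pH 7.4. Intracellular 125I counted; normalised to DMSO maximal uptake, triplicate, three biological replicates.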

Assay [2] can be described thus: CPHEA_Stoker_NIS_Cytotoxicity: Cytotoxicity Assessment for CPHEA's Radioactive Iodide Uptake (RAIU) Assay for Sodium/Iodide Symporter (NIS) Inhibition, Stoker and Laws Labs (AID 2283897).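 As to AC50: active means loss of ATP signal versus DMSO meaning cytotoxicity.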 An outline of the steps:
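hNIS-HEK293T-EPA cells, human NIS expressed in HEK293T, treated 2 h with chemicals (0.001–100 uM, 0.5% final DMSO). ATP content read by CellTiter-Glo luminescence; loss of signal analysed relative to DMSO.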

Assay [3] relates to chicken Androgen Receptor (AR), gene 422165. Kind of assay: ATG_chAR_XSP2: Attagene TRANS-FACTORIAL Multi-Species (XSP2) HepG2 Assay for chicken Androgen Receptor (AR) (AID 2283819).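 Also: hits raise reporter mRNA above DMSO so potency is for activation.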 An outline of the steps: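 Readout is reporter mRNA induction via RT-PCR/capillary electrophoresis after 24 h chemical exposure, positive direction relative to DMSO. Transiently transfected HepG2 express chimeric chicken AR–GAL4; AR stimulated by 3 nM 6-alpha-fluorotestosterone and 1.5 nM norgestrel.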

The subject of assay [4] is frog Estrogen Receptor (ER), gene 398734. Description: ATG_frER1_XSP2: Attagene TRANS-FACTORIAL Multi-Species (XSP2) HepG2 Assay for frog Estrogen Receptor (ER) (AID 2283821).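 Also: hits raise reporter mRNA above DMSO baseline so potency means agonist or activator.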 Put shortly: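 Gain-of-signal mRNA reporter assay, HepG2 human liver cells, 24 h dosing; transcripts read by fluorescent RT-PCR fragment analysis, DMSO as negative control.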
Assay [5] is described as follows: ATG_M_19_XSP2: Attagene TRANS-FACTORIAL Multi-Species (XSP2) HepG2 Assay for M32 Transcription Factor (Internal Marker) (AID 2283822). An outline of the steps:
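Internal background marker in a multi-species nuclear receptor TRANS panel: transfected HepG2 cells exposed 24 h, with 3 nM 6-alpha-fluorotestosterone and 1.5 nM norgestrel present. Readout is RT-PCR of reporter transcripts resolved by capillary electrophoresis, gain-of-signal versus DMSO.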

The nature of assay [6]: ATG_M_32_XSP2: Attagene TRANS-FACTORIAL Multi-Species (XSP2) HepG2 Assay for M19 Transcription Factor (Internal Marker) (AID 2283826). Put shortly:
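An internal background marker among multiplexed transfected reporters in HepG2 liver cells was measured 24 h after dosing. Androgen receptor stimulation came from 3 nM 6-alpha-fluorotestosterone and 1.5 nM norgestrel.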

The target of assay [7] is Estrogen receptor (Homo sapiens) (UniProt P03372). Description: ATG_hERa_XSP2: Attagene TRANS-FACTORIAL Multi-Species (XSP2) HepG2 Assay for human Estrogen Receptor (ERa) (AID 2283827). An outline of the steps:
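Trans-activation of exogenous human ERa-Gal4 chimera read in HepG2 as reporter transcript after 24 h exposure; medium included 3 nM 6-alpha-fluorotestosterone and 1.5 nM norgestrel. Quantified by RT-PCR with capillary electrophoresis, positive-direction fitting against DMSO.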

The test system of assay [8] is frog Estrogen Receptor (ER2), gene 100174814. Description: ATG_frER2_XSP2: Attagene TRANS-FACTORIAL Multi-Species (XSP2) HepG2 Assay for frog Estrogen Receptor (ER2) (AID 2283828). An outline of the steps: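 Induction of reporter mRNA, baseline set by DMSO, is the endpoint. The panel was run in transfected HepG2 cells over 24 h, with 3 nM 6-alpha-fluorotestosterone and 1.5 nM norgestrel present to stimulate androgen receptor.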

The target of assay [9] is Peroxisome proliferator-activated receptor gamma (Homo sapiens) (UniProt P37231). Kind of assay: ATG_hPPARg_XSP2: Attagene TRANS-FACTORIAL Multi-Species (XSP2) HepG2 Assay for human Peroxisome Proliferator-activated Receptor gamma (PPARg) (AID 2283829).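 Also: actives raise reporter mRNA above DMSO so AC50 reflects PPARg activation.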 An outline of the steps:
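Human HepG2 cells carried transiently transfected Gal4 reporter units and were treated with chemical for 24 h alongside androgen-receptor stimulants (3 nM 6-alpha-fluorotestosterone, 1.5 nM norgestrel). Reporter transcripts were detected by RT-PCR with capillary electrophoresis, analysed in the positive direction against DMSO.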

Assay [10] concerns the target mouse Peroxisome Proliferator-activated Receptor gamma (PPARg), Pparg (gene 19016) (UniProt P37238). Kind of assay: ATG_mPPARg_XSP2: Attagene TRANS-FACTORIAL Multi-Species (XSP2) HepG2 Assay for mouse Peroxisome Proliferator-activated Receptor gamma (PPARg) (AID 2283830).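 Also: hits are gains in reporter mRNA above DMSO so AC50 marks activation.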 An outline of the steps: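 Multiplexed TRANS reporter readout: after 24 h chemical exposure of transfected HepG2 cells (with 3 nM 6-alpha-fluorotestosterone, 1.5 nM norgestrel present), RNA reverse-transcribed, amplified, 6-FAM-labelled and resolved by capillary electrophoresis; mouse PPARg-Gal4 induction scored against DMSO.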

The target of assay [11] is human Thyroid hormone Receptor beta (TRb), THRB (gene 7068) (UniProt P10828). Description: ATG_hTRb_XSP2: Attagene TRANS-FACTORIAL Multi-Species (XSP2) HepG2 Assay for human Thyroid hormone Receptor beta (TRb) (AID 2283840).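 Also: actives raise reporter mRNA so potency reflects agonist-like gain of signal.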 Put shortly: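 Gain-of-signal reporter transcription, referenced to DMSO, was measured in transiently transfected HepG2 after 24 h exposure; labeled RT-PCR products were resolved by capillary electrophoresis. Assay medium included 3 nM 6-alpha-fluorotestosterone and 1.5 nM norgestrel.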
human Thyroid hormone Receptor beta (TRb), THRB (gene 7068), sequence (P10828 whole entry, looked up): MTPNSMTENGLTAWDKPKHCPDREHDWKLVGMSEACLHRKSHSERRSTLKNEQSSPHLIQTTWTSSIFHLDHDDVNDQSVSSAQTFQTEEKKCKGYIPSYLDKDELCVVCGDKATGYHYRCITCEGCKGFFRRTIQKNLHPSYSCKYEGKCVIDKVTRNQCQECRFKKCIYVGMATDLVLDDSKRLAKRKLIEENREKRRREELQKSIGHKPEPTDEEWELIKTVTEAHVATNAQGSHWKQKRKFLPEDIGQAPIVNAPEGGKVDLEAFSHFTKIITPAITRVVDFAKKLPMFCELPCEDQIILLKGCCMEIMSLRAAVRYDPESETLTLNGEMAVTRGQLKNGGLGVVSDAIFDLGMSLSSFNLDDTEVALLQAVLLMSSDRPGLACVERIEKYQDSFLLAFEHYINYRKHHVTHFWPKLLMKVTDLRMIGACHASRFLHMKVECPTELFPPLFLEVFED

Assay [12] has as its target zebrafish Thyroid Hormone Receptor alpha (TRa), thraa (gene 30670) (UniProt Q98867). Kind of assay: ATG_zfTRa_XSP2: Attagene TRANS-FACTORIAL Multi-Species (XSP1) HepG2 Assay for zebrafish Thyroid Hormone Receptor alpha (TRa) (AID 2283832).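 Also: actives raise zebrafish TRa-Gal4 reporter transcript above DMSO baseline.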 Put shortly: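 HepG2, transient MRTU transfection, exogenous NR-Gal4 chimeras; 24 h dosing; mRNA readout via RT-PCR/CE fluorescence; positive direction vs DMSO.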

In assay [13] the test system is zebrafish Peroxisome Proliferator-activated Receptor gamma (PPARg), gene 557037. Description: ATG_zfPPARg_XSP2: Attagene TRANS-FACTORIAL Multi-Species (XSP2) HepG2 Assay for zebrafish Peroxisome Proliferator-activated Receptor gamma (PPARg) (AID 2283833).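 Also: actives increase reporter signal over DMSO so AC50 reflects activation.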 Put shortly: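 HepG2, transient MRTU transfection, 24 h compound; zfPPARg-GAL4 reporter mRNA by RT-PCR + capillary electrophoresis; gain-of-signal vs DMSO.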

Assay [14] has as its system turtle Thyroid Hormone Receptor, alpha (TRa), gene 101949057. Description: ATG_trTRa_XSP2: Attagene TRANS-FACTORIAL Multi-Species (XSP1) HepG2 Assay for turtle Thyroid Hormone Receptor, alpha (TRa) (AID 2283834).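 Also: hits raise reporter mRNA over the DMSO baseline so AC50 marks activators.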 An outline of the steps:
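Multiplexed TRANS reporter assay; HepG2 carrying NR-Gal4 constructs treated 24 h. mRNA of the GAL4-UAS reporter quantified via labelled RT-PCR fragments on a genetic analyzer, vs DMSO negative control.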

The nature of assay [15]: ATG_M_61_XSP2: Attagene TRANS-FACTORIAL Multi-Species (XSP2) HepG2 Assay for M61 Transcription Factor (Internal Marker) (AID 2283835; active = hit-call score of the fitted dose curve at least 0.9, where 1 is the maximum; inactive = score below 0.9;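 also: active means a rise in signal above the DMSO baseline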). Put shortly: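 Signal was mRNA induction detected as fluorescence after RT-PCR and capillary electrophoresis, analysed in the gain direction with DMSO as baseline. HepG2 cells transiently carrying reporter constructs received chemicals for 24 h.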

The target of assay [16] is zebrafish Thyroid Hormone Receptor beta (TRb), thrb (gene 30607) (UniProt Q9PVE4). Description: ATG_zfTRb_XSP2: Attagene TRANS-FACTORIAL Multi-Species (XSP1) HepG2 Assay for zebrafish Thyroid Hormone Receptor beta (TRb) (AID 2283836).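 As to AC50: potency for induction of reporter signal above DMSO so agonist direction.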 Put shortly:
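Transfect HepG2 with multiple reporter transcription units, dose chemical, incubate 24 h. Isolate RNA, reverse-transcribe, amplify and fluorescently label reporter sequences, digest with HpaI, then resolve by capillary electrophoresis. Positive direction fitted against DMSO.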

The target of assay [17] is human Thyroid hormone Receptor alpha (TRa), THRA (gene 7067) (UniProt P10827). Description: ATG_hTRa_XSP2: Attagene TRANS-FACTORIAL Multi-Species (XSP2) HepG2 Assay for human Thyroid hormone Receptor alpha (TRa) (AID 2283838). Put shortly: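 Reporter transcripts were read by RT-PCR with fluorescent primer extension, HpaI digestion and capillary electrophoresis. These came from HepG2 cells carrying multiplexed TRa-Gal4 TRANS constructs, harvested 24 hours after dosing. The medium also held 6-alpha-fluorotestosterone (3 nM) and norgestrel (1.5 nM), and increases were fitted against DMSO.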
human Thyroid hormone Receptor alpha (TRa), THRA (gene 7067), sequence (P10827 whole entry, looked up, the tested form may be a part): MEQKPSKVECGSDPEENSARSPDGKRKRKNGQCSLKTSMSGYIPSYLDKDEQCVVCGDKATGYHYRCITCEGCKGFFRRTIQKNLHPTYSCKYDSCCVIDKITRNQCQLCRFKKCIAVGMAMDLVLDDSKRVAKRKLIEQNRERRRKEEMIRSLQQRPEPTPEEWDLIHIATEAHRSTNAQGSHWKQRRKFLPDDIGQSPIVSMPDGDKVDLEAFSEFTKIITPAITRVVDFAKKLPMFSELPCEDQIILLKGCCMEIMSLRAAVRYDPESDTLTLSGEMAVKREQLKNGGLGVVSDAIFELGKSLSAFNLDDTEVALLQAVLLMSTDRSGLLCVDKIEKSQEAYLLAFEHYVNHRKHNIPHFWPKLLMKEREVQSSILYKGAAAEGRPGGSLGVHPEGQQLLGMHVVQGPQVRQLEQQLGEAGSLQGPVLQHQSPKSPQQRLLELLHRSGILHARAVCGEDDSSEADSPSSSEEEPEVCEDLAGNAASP

The target of assay [18] is frog Thyroid hormone Receptor alpha (TRa), thra-a (gene 397942) (UniProt P15204). Description: ATG_frTRa_XSP2: Attagene TRANS-FACTORIAL Multi-Species (XSP2) HepG2 Assay for frog Thyroid hormone Receptor alpha (TRa) (AID 2283839).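 As to AC50: AC50 reflects induction of frog TRa-driven reporter mRNA above DMSO baseline.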 An outline of the steps:
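Chimeric frog TRα-GAL4 activity in human liver cells measures reporter transcript induction 24 h post-dose. Detection uses RT-PCR, HpaI-digested labelled products and fluorescence capillary electrophoresis; DMSO serves as negative control.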

Estrogen receptor (Homo sapiens), sequence (P03372 whole entry, looked up, the tested form may be a part): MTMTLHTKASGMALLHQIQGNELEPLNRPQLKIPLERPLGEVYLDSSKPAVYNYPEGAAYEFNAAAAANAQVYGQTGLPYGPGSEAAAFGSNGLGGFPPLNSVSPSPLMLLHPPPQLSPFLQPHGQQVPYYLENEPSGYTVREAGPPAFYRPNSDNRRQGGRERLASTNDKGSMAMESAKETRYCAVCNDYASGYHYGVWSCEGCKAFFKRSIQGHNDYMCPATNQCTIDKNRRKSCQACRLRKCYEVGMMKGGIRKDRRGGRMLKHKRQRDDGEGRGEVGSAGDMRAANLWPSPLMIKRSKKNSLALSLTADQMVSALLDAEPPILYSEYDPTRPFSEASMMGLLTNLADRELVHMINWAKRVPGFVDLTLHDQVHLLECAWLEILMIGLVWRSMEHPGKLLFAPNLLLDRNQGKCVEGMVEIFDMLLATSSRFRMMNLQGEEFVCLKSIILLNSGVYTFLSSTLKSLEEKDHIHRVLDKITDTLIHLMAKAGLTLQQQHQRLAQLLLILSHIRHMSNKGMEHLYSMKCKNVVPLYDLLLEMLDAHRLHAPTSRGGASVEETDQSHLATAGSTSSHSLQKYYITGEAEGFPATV
zebrafish Thyroid Hormone Receptor alpha (TRa), thraa (gene 30670), sequence (Q98867 whole entry, looked up, the tested form may be a part): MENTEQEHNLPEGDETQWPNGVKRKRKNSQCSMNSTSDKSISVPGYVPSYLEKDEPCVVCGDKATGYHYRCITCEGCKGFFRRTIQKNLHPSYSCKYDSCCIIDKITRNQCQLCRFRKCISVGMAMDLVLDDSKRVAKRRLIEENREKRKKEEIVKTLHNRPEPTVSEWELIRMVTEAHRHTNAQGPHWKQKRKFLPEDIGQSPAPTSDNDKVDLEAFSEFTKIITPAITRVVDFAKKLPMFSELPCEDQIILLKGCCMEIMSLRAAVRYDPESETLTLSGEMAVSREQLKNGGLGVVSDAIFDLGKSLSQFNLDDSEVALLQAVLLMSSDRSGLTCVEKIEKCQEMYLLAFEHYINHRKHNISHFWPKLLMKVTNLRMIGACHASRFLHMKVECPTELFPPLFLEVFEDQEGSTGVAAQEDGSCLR
Peroxisome proliferator-activated receptor gamma (Homo sapiens), sequence (P37231 whole entry, looked up, the tested form may be a part): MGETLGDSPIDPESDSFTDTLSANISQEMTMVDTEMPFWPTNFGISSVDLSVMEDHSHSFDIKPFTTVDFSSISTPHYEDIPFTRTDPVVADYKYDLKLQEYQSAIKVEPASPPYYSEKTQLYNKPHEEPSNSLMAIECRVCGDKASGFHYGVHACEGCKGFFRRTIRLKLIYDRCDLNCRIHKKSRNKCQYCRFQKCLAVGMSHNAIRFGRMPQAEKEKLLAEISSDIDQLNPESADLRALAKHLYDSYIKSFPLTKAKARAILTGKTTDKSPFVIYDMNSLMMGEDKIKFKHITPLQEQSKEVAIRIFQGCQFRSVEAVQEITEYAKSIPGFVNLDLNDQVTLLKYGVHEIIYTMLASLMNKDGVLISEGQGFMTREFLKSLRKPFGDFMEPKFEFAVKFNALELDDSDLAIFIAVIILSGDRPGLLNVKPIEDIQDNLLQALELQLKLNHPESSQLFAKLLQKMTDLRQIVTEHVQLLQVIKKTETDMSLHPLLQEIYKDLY
mouse Peroxisome Proliferator-activated Receptor gamma (PPARg), Pparg (gene 19016), sequence (P37238 whole entry, looked up, the tested form may be a part): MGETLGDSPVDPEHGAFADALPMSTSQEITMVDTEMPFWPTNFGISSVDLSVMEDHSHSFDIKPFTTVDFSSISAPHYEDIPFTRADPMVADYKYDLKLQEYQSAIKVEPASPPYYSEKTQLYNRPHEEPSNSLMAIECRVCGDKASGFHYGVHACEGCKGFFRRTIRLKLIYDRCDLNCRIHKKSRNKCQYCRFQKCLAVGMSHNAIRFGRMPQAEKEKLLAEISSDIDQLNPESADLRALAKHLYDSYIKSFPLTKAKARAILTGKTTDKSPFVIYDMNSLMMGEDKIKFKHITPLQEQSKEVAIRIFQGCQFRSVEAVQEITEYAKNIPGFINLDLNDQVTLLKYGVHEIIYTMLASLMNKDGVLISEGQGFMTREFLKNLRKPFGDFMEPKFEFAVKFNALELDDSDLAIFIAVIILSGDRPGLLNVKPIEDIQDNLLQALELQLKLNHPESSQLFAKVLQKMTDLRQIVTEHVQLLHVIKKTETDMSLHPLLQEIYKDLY
zebrafish Thyroid Hormone Receptor beta (TRb), thrb (gene 30607), sequence (Q9PVE4 whole entry, looked up): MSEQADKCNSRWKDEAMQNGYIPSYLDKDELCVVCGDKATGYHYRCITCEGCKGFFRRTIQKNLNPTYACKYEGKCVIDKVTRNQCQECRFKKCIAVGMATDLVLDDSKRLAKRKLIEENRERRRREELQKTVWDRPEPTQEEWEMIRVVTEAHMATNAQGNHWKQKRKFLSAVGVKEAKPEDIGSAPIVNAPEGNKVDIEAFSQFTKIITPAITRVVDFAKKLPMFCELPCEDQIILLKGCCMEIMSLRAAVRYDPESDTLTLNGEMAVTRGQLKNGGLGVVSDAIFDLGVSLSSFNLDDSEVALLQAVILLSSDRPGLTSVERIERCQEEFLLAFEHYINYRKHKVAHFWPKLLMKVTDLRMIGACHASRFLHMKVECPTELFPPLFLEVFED
frog Thyroid hormone Receptor alpha (TRa), thra-a (gene 397942), sequence (P15204 whole entry, looked up, the tested form may be a part): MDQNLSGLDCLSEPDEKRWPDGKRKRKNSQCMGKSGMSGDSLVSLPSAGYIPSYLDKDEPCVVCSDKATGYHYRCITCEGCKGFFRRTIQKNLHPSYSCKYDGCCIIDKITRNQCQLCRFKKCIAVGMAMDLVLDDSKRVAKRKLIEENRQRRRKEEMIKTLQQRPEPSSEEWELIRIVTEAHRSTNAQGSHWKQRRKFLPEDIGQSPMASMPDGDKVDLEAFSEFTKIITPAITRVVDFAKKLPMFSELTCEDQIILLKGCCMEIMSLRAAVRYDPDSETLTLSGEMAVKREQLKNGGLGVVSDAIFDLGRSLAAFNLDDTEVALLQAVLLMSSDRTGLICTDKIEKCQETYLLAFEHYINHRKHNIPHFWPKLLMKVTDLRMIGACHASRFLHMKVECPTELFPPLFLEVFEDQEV

One may read the AC50 as the midpoint of the concentration-response curve, whichever way the signal moves. As for `CCOc1cc(C(C)(C)C)ccc1C1COC(c2c(F)cccc2F)=N1` (configuration not stated), the AC50 in assay [1] is 1.21 µM (active). For the same compound, in assay [2], the outcome was inactive.
As to `CO/N=C(/C1=NOCCO1)c1ccccc1Oc1ncnc(Oc2ccccc2Cl)c1F`, the AC50 in assay [1] is 9.92 µM (active); in [2], 10.9 µM (active).
Regarding `O=C1C2CC=CCC2C(=O)N1SC(Cl)(Cl)Cl` (configuration not stated), in assay [1], the AC50 is 36 µM (active). For the same compound, the result in assay [2] was inactive.
Consider `CSC(=O)c1c(C(F)F)nc(C(F)(F)F)c(C(=O)SC)c1CC(C)C`, for which the compound was classed as inactive in [3], in assay [4], in assay [5], in assay [6], in assay [11] and in assay [1]. Further, the outcome in assay [2] was inactive. In addition, the AC50 is 3.05 µM (active) in assay [7], 5.69 µM (active) in assay [8], 6.53 µM (active) in assay [9] and 5.52 µM (active) in assay [10].
Take `C=CCOC(=O)C(C)(C)OC(=O)c1cc(-n2c(=O)cc(C(F)(F)F)n(C)c2=O)ccc1Cl`: the outcome in assay [1] and in assay [2] was inactive.
Regarding `CCN(CC)C(=O)C(C)Oc1cccc2ccccc12` (configuration not stated), the result in assay [4], in [6], in assay [12], in [13], in assay [14] and in assay [15] was inactive. Besides, the call in assay [16], in assay [17], in assay [18], in [11], in [1] and in [2] was inactive. Moreover, the AC50 in assay [7] was 7.99 µM (active); in [8], 25.5 µM (active); in assay [9], 39.8 µM (active); in [10] it was 42.6 µM (active).
In the case of `CC(C)=CC1C(C(=O)OCc2coc(Cc3ccccc3)c2)C1(C)C` (configuration not stated), the result in [1] and in assay [2] was inactive.
As for `CCCCC(C#N)(Cn1cncn1)c1ccc(Cl)cc1` (configuration not stated), the result in assay [2] was inactive.
Take `N#Cc1c[nH]cc1-c1cccc2c1OC(F)(F)O2`: the AC50 was 4.14 µM (active) in [4]; 1.51 µM (active) in [7]; 1.22 µM (active) and 859 nM (active) in assay [8]; 14 µM (active) and 21.7 µM (active) in assay [9]; 27.2 µM (active) in [10]; 27 µM (active) in assay [12]. Further, the AC50 in [16] was 100 µM (active); in assay [17], 100 µM (active); in assay [18] it was 100 µM (active) and 60.7 µM (active). Further, the outcome in assay [4], in [12], in assay [13], in assay [14], in assay [15] and in assay [16] was inactive. In addition, the outcome in assay [17], in assay [11], in assay [1] and in [2] was inactive.
